# Bioassay records deposited in PubChem BioAssay by National Center for Advancing Translational Sciences (NCATS).
# SMN2 splice up = increases expression of the SMN2 splice variant; HEK293 SMN2-luciferase splicing reporter, luminescence, 30-36 h; Potency, µM (doses to about 46.1 µM), inactives show top-dose activity change, positive = activation, usual class: activators; 2.8% of 210,000 active; AID 1458; further: % of control where 0% means no effect; nearly all actives have a fitted effect of over 55% in size
#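 HEK293 cells carry an SMN2 […]–luciferase reporter in which exon 7 inclusion puts luciferase in frame. Cells were plated 10-12 h before compound addition, then incubated 30-36 h at 37C. ONE-Glo luminescence was read; sodium butyrate at 4.5 mM final served as control.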
# FLuc counter = counter-screen for miR-21 project: firefly luciferase inhibitors or activators. P08659. purified FLuc, Km substrates, luminescence inhibition. Potency, µM (top dose mostly 57.5 µM), for inactives: top-dose activity change, negative = inhibition, actives largely listed as inhibitors. 6.9% of 360,000 active;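 further: plate controls were vehicle for no effect and reference inhibitor for full effect; nearly all actives have a fitted effect of over 55% in size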
# Target sequence (P08659 whole entry, looked up): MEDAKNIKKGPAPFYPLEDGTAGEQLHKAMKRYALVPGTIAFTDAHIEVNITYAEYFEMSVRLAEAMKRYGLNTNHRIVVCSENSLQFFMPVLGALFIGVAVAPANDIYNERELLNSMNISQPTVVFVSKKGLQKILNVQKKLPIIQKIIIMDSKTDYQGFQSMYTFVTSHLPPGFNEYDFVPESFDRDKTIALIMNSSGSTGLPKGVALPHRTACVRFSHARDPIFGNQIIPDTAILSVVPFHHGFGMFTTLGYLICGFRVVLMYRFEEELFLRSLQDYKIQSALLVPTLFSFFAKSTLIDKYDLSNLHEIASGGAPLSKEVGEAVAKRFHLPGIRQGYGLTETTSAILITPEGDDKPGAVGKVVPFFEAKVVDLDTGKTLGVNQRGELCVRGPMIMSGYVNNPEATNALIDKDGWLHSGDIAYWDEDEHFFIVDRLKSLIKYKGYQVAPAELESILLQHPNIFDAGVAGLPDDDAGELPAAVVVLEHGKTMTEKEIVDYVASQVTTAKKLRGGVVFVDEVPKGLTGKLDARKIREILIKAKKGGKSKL
#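 Purified P. pyralis luciferase (10nM final) with 10uM D-luciferin and 10uM ATP (Km levels) in 50mM Tris acetate pH 7.5, 10mM Mg acetate, 0.01% Tween-20, 0.05% BSA; qHTS 6-point titration, ~60 µM downward; luminescence read.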
# Luc counter = counter-screen: inhibitors of Kinase-Glo firefly luciferase. Potency, µM (highest dose often 38.3 µM), for inactives: at the highest dose activity change, negative = inhibition, actives largely listed as inhibitors. 0.28% of 200,000 active. Kinase-Glo luciferase, ATP luminescence, 8 min. AID 1379; further: on the % scale 0 is the no-effect control and ±100 the full control effect; nearly all actives have a fitted effect of over 60% in size
#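 Luminescence was the read-out, taken after 8-minute incubation at ambient temperature. Luciferase turned over luciferin with 10 uM ATP in imidazole pH 7.2 buffer containing KCl, MgCl2, Tween 20 and BSA.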
# Rab9 prom act = activators of Rab9 promoter; Huh7 Rab9 promoter-luciferase reporter, luminescence, 24 h; Potency, µM (doses to about 9.22 µM), inactives show at the top dose activation, negative = inhibition, hits mostly activators; 2.8% of 320,000 active; further: % of control where 0% means no effect; nearly all actives have a fitted effect of over 60% in size
#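 Luminescence read-out: Huh7 cells stably expressing Rab9-luciferase, treated 24 h with compound at 37 °C, then lysed with luciferase reagent for 10 min at ambient before reading.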
# ELG1 genotox = inducers of genotoxicity in HEK293T ELG1-luciferase cells; HEK293T ELG1-luciferase reporter, luminescence, 16 h; 1.3% of 330,000 active; Potency, µM (top dose mostly 46 µM), for the others: top-dose activity change, positive = activation, usual class: activators; further: % of control where 0% means no effect; nearly all actives have a fitted effect of over 60% in size
#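 Step 1: seed 2,000 HEK293T ELG1-luciferase cells per well. Step 2: add compound or DMSO, incubate 16 hr at 37 °C. Step 3: ONE-Glo, 30 min at room temperature, read luminescence.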
# NPC1 promoter act = activates the NPC1 promoter. Huh7 NPC1 promoter luciferase reporter, 24 h. 2.4% of 320,000 active. Potency, µM (titrated, usually from 9.22 µM), inactives show top-dose activation, actives largely listed as activators; further: % of control where 0% means no effect; nearly all actives have a fitted effect of over 60% in size
#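 Luciferase expression driven by the NPC1 promoter was measured in stably transfected Huh7 cells after a 24 h compound incubation, using a luciferase reagent and a luminescence read.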
# An asterisk follows results filed as active; ? = inconclusive; / = no result given. Most compounds without a hit are left out; they make up all but 7.3% or so of the library. The call rests on the fitted dose curve; in most records, active means well fitted curve in the direction sought with a large enough effect; inconclusive means small, poorly fitted or top-dose-only effect, or another doubt; inactive means no such curve, though single readings can be large; an effect the other way counts as inactive or inconclusive. Potency means the concentration at half of the fitted maximal effect.
SMILES,SMN2 splice up,FLuc counter,Luc counter,Rab9 prom act,ELG1 genotox,NPC1 promoter act
Cc1ccc(C2=NNC(=Nc3ccc(F)cc3)SC2)cc1,-1.2%,16.9µM*,0.1%,17.9%,-0.7%,29.6%
Clc1cccc(Nc2nc(-c3ccncc3)cs2)c1,/,-2.6%,-0.5%,-1.6%,-1.7%,-4.8%
Cc1ccc(-n2ncc(C(=O)NCCCN3CCc4ccccc4C3)c2C2CCN(C(=O)OC(C)(C)C)CC2)cc1C,/,-8.9%,/,/,/,/
CCOc1ccc2cc(C(=O)NCc3ccccc3)c(=N)oc2c1,/,21.3µM*,/,-5.9%,?,0.4%
Cc1cc2c(cc1S(=O)(=O)Nc1cccc(C#N)c1)OCC(=O)N2,/,-4.4%,/,/,/,/
O=c1c2cccc(Cl)c2nc2n1Cc1ccccc1-2,/,12µM*,/,2.82µM*,?,?
N#C/C(=C/c1ccc([N+](=O)[O-])cc1)C(=O)Nc1ccccc1O,-2.8%,?,-5.4%,-2.2%,16.6%,-0.2%
COc1ccc(/C=C2\SC(=O)N(CCc3nnc(N)s3)C2=O)cc1,/,1.9µM*,/,1µM*,?,2.51µM*
CC1CCN(c2csc3ccc(F)cc3c2=O)CC1,/,6.01µM*,/,/,/,/
COC(=O)c1ccc2c(c1)N(C)CCS2,6.1%,-0.1%,1.1%,-1.8%,14.6%,-2.1%
Cc1ccc(Cn2cccc(-c3nc4ccccc4s3)c2=O)cc1,7.08µM*,2.13µM*,1.6%,2.24µM*,6.3%,2.82µM*
CN=c1scc(-c2ccccc2F)n1/N=C(\C)c1cccnc1,11.2µM*,7.57µM*,-3.2%,1.78µM*,?,1.41µM*
CC(C)(C)c1ccc(C(=O)/C(C#N)=C/c2cccs2)cc1,/,1.2µM*,/,4.9%,1.7%,0.1%
COc1ccc(-c2ccc(SCC(=O)Nc3nnc(C)s3)nn2)cc1,?,1.35µM*,-11.9%,?,8.3%,6.4%
C=CCNC(=O)c1ccc(-c2nc(-c3ccc(Cl)cc3Cl)cs2)cc1,4.47µM*,-4.7%,1.5%,7.6%,2.0%,5.2%
CCn1ccc2cc(S(=O)(=O)N3CCCN(C(=O)NCC(C)C)CC3)ccc21,/,2.4%,/,/,/,/
Cc1cccc(-n2cc(CN3CCN(c4ccccn4)CC3)c(-c3cccc(F)c3)n2)c1,/,?,6.9%,-4.3%,-4.1%,-0.9%
Cc1c(-c2nc(-c3ccc4c(c3)OCO4)no2)nnn1-c1ccc(C(C)C)cc1,/,2.4%,/,/,/,/
COc1ccccc1CNC(=O)c1ccc(Cn2c(SCc3ccccc3)nc3cccnc32)cc1,/,4.78µM*,/,/,/,/
Cn1c(=O)c(CCc2ccccc2)nc2cnc(N3CCNCC3)nc21,?,/,-5.1%,/,/,/
COc1ccc(C(=O)Nn2c(SCC(=O)NC3CCCCC3)nc3ccccc3c2=O)cc1,29.4%,1.9µM*,14.1µM*,3.98µM*,?,3.55µM*
CCC(=O)Nc1ccc(C(=O)Nc2ccc(OC)cc2[N+](=O)[O-])cc1,/,-1.7%,/,-5.1%,11.3%,-0.1%
CCOC(=O)CCn1nc(C)c2c(C)n(-c3ccccc3)nc2c1=O,6.1%,3.5%,/,/,/,/
Cc1cc(C(=O)CSc2nc3ccccc3[nH]2)c(C)n1C,3.16µM*,3.38µM*,-1.3%,0.447µM*,?,0.398µM*
COC(=O)CSc1nnc(-c2sc3ccccc3c2Cl)o1,-10.4%,5.36µM*,-4.4%,3.9%,-2.1%,-5.8%
Cc1cc(/C=C2\NC(=S)N(C)C2=O)ccc1N1CCCC1,/,7.57µM*,0.1%,3.55µM*,?,?
CC(=O)Nc1ccc(Nc2nc(C)nc3c2oc2ccccc23)cc1,/,-15.5%,2.6%,-2.3%,-11.4%,-0.9%
C/C(O)=C\c1nc2ccccc2oc1=O,0.5%,2.4%,-7.2%,14.1%,-1.3%,-3.6%
Cc1cccc(N2CCN(C(=O)c3cccn4c(=O)c5cc(Cl)ccc5nc34)CC2C)c1 (stereo not given),/,0.3%,/,/,/,/
COc1ccc(OCCNC(=O)c2ccccc2Cl)cc1,/,-6.4%,/,-2.0%,4.0%,-0.2%
